{"source": "PubChem BioAssay (NCI)", "note": "The panel holds about 83,000 compounds, 20% with a hit somewhere; the sample as a whole holds those more often.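 Cells were grown in 96-well plates and exposed to the test compound at a single concentration for 48 hours; results are reported as percent growth, with values below 10 considered active.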 Unmarked numbers belong to inactive results. The source made the active and inactive calls.", "data": [{"system": "HOP-92 NSCLC", "test": "NCI-60 one-dose screen, 48 h (100 = growth as untreated, 0 = no growth, -100 = all killed)", "conditions": "10 µM unless noted", "values": [{"compound": "O=C(NNC(=O)c1ccc(-n2cc(-c3ccccc3)nn2)cc1)Nc1ccccc1", "growth": "98.8%"}, {"compound": "COc1ccc(-c2csc(N(C(=O)N3CCN(c4cc5c(cc4F)c(=O)c(C(=O)O)cn5C4CC4)CC3)c3ccccc3)n2)cc1", "growth": "-18.1% (active)"}, {"compound": "O=Nc1c(-c2c(O)[nH]c3ncccc23)[nH]c2ccccc12", "growth": "54%"}, {"compound": "CCN1CC(=O)N(/N=C2\\C(=O)Nc3ccccc32)C1=S", "growth": "87.8%"}, {"compound": "O=C1CC(N2C(=O)/C(=C/C(Cl)=C\\c3ccc([N+](=O)[O-])cc3)SC2=S)C(=O)N1c1ccc(Cl)cc1", "note": "(stereo not given)", "growth": "-18.6% (active)"}, {"compound": "CN(C)C1CCN(Cc2ccc(NC(=O)c3cncc(C#Cc4cnc(N)c5ncccc45)c3)cc2C(F)(F)F)CC1", "growth": "66.4%"}, {"compound": "Cn1cc(-c2nonc2-c2c[nH]c3ccc(Br)cc23)c2cc(Br)ccc21", "growth": "55.6%"}, {"compound": "C[C@@H]1CCC[C@H]1CC(N)C(=O)O", "note": "(stereo not given in full)", "growth": "98.2%"}, {"compound": "S=C(Nc1ccc(-c2nc(N3CCOCC3)c3cccn3n2)cc1)Nc1cccnc1", "growth": "-3.48% (active)"}, {"compound": "O=C(CN1C(=O)CCC1=O)Nc1ncc(Cc2ccc(F)cc2)s1", "growth": "99.9%"}, {"compound": "CN1CCN(C(=O)OCc2ccc3c(Cl)cc(Cl)c(O)c3n2)CC1", "growth": "71.1%"}, {"compound": "O=C(O)[C@@H]1c2ccccc2-c2ccccc2[C@H]1C(=O)O", "growth": "61.5%"}, {"compound": "Clc1ccc(Sc2cnc(-c3ccccc3)o2)cc1", "growth": "86.1%"}, {"compound": "C=C(C)[C@@H]1CC[C@]2(C(=O)NCC#CCN3CCN(C)CC3)CC[C@]3(C)[C@H](CC[C@@H]4[C@@](C)(CCC#N)[C@H](C(=C)C)CC[C@]43C)[C@@H]12", "growth": "8.35% (active)"}, {"compound": "Cc1ccc(/C=N/Nc2nc(Nc3ccccc3)nc(-n3nc(C)cc3C)n2)cc1", "growth": "60.7%"}, {"compound": "COc1ccc(/C(C)=C(/c2ccc(OCCCN(C)C)cc2)c2ccc(OC(=O)Cc3ccccc3)cc2)cc1", "growth": "50.5%"}, {"compound": "CCOC(=O)C1=C(NC)OCC1=O", "growth": "83.5%"}, {"compound": "C#CCOc1ccc2ncnc(Nc3cccc(NC(=O)C=C)c3)c2c1", "growth": "66.1%"}, {"compound": "COc1cc(-n2cc(-c3cc(O)c(C/C=C(\\C)CCC=C(C)C)c(O)c3)nn2)cc2c1O[C@]1(C)CC[C@@H](O)C(C)(C)[C@H]1C2", "growth": "-6.06% (active)"}, {"compound": "N#C/C(=C\\c1ccc(Br)cc1)n1nnc2ccc(F)cc21", "growth": "36.7%"}, {"compound": "CCN(CC)CCNC(=O)c1cn2ncnc(Oc3ccc(NC(=O)Nc4ccc(Cl)c(C(F)(F)F)c4)c(F)c3)c2c1C", "growth": "22.1%"}, {"compound": "Cc1nc(N2CCOCC2)sc1S(N)(=O)=O", "growth": "88.2%"}, {"compound": "CC(=O)N(N=Nc1ccccc1)c1cccc2ccccc12", "growth": "96.5%"}, {"compound": "Cc1ccc(-c2nc(N3CCNCC3)c3oc(-c4ccccc4)nc3n2)cc1", "growth": "-25.6% (active)"}, {"compound": "Cc1cc2c(O)c(-c3cc(Cl)ccc3Cl)c3sc(=O)oc3c2cc1C", "growth": "-15.5% (active)"}, {"compound": "N=C(N)c1ccc(-c2ccc(-c3cc(Cl)cc(Cl)c3)o2)o1", "growth": "50.5%"}, {"compound": "CC1=Nc2cnc(Nc3ccc(OCCN4CCCCC4)cc3)nc2Nc2ccccc21", "growth": "32%"}, {"compound": "Cc1cccnc1NC(=S)Nc1ncccc1C", "growth": "109%"}, {"compound": "CN1C(=O)/C(=C/c2ccc(C(=O)Nc3ncc(Cc4ccc(Cl)cc4)s3)cc2)SC1=S", "growth": "51.6%"}, {"compound": "COc1ccc(-c2nnc3n(C)c(=O)c4ccccc4n23)cc1N", "growth": "49.9%"}, {"compound": "CC1=C(CCC(C)N(C)Cc2ccc(OCCCN3CCCC3)cc2)C(C)(C)CCC1", "note": "(stereo not given)", "growth": "27.3%"}, {"compound": "CCCc1cc(NC)nc(S(=O)(=O)CC)n1", "growth": "108%"}, {"compound": "Cc1cccc(Cl)c1NC(=O)c1ccc2nc(NC(=O)NCCN(C)C)sc2c1", "growth": "64.1%"}, {"compound": "O=c1oc2ccccc2cc1C1=NN=C(SCc2ccccc2)SC1", "growth": "87.2%"}, {"compound": "CC1(c2ccccc2O)NN=C(/N=C/c2cccc([N+](=O)[O-])c2)N1C(Cc1c[nH]c2ccccc12)C(=O)O", "note": "(stereo not given)", "growth": "81.2%"}, {"compound": "CC(O)c1cnc(/C=C2\\SC(=S)N(Cc3ccccc3)C2=O)s1", "note": "(stereo not given)", "growth": "43.7%"}, {"compound": "Cc1ccc(CNc2ccc(Cl)cc2NCc2ccc(C)c(O)c2)cc1O", "growth": "-11% (active)"}, {"compound": "NC(=O)c1c(NC(=O)c2ccccc2)sc2c1CCC(=O)C2", "growth": "-11.5% (active)"}, {"compound": "CCn1c(=S)sc2c(Nc3ccc(F)cc3)nc(-c3cccnc3)nc21", "growth": "18.4%"}, {"compound": "COc1cc(C(=O)n2nc(N3CCN(C)CC3)c3cc(N)ccc32)cc(OC)c1OC", "growth": "43%"}]}]}
